Laboratory results reported in the supplement of paper PMC10849652.
Targets with a hit are over-represented here; the source holds about 7,900 in all. About 0.6% of all pairs of compound and target were hits. A number with no mark means an inactive call.

How the values were obtained:
Assay in all cases: log2 fold change, soluble protein after heating vs DMSO (PISA); higher = thermal stabilisation; K562 cells, 10 uM, 30 min; active = over 0.2 and 3.5 SD of the protein, either way, in both replicates (recomputed)
erlotinib = compound: C#Cc1cccc(Nc2ncnc3cc(OCCOC)c(OCCOC)cc23)c1 [erlotinib]
Procedure, shortened: (§1)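 K562 cells at 2×10^6 cells/mL were treated for 30 min with 10 μM compound, and aliquots were heated for 3 min over 48°C-58°C before pooling. Extraction used PBS with 0.5% NP-40 at 4°C, and soluble protein was the supernatant after 21,000xg for 90 min, measured by TMTpro 16plex LC-MS/MS with channel sums equalised. Thermal stability values, relative to control samples and from duplicates, are log2 fold changes.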

[1] = compound: C/C(=N\NC(=O)C1=CC(=CC=C1)S(=O)(=O)N2CCOCC2)/C3=C(C=CC(=C3)Cl)O
Procedure, shortened: as §1

[2] = compound: C1=CC(=C(C=C1Cl)C2=NC3=NC=CN=C3C(=N2)NC4=CC=NC=C4)F
Procedure, shortened: as §1

[3] = compound: C1=CC(=CC=C1C2=NC3=C(N2)C=C(C=C3)C(=O)N)OC4=CC=C(C=C4)Cl
Procedure, shortened: as §1

[4] = compound: C1=CC2=C(C=CC(=C2)/C=C\3/C(=O)NC(=NCC4=CC=CS4)S3)N=C1
Procedure, shortened: as §1

[5] = compound: C1=CC2=NC=CN=C2C=C1/C=C/3\C(=O)NC(=O)S3
Procedure, shortened: as §1

[6] = compound: C1=CC=C(C=C1)C2=NC(=C(N2)C3=CC=NC=C3)C4=CC(=C(C=C4)Cl)O
Procedure, shortened: as §1

[7] = compound: C1=CC=C2C(=C1)C3=NNC4=CC=CC(=C43)C2=O
Procedure, shortened: as §1

[8] = compound: C1CCN(C1)C(=O)NC2=CC=CC(=C2)NC3=NC=C(C(=N3)NCCC4=CN=CN4)Br
Procedure, shortened: as §1

[9] = compound: C1CN(CCC1(CC2=CC=C(C=C2)Cl)N)C3=NC=NC4=C3C=CN4
Procedure, shortened: as §1

IRAK-1-4 Inhibitor I = compound: C1COCCN1CCN2C3=CC=CC=C3N=C2NC(=O)C4=CC(=CC=C4)[N+](=O)[O-] [IRAK-1-4 Inhibitor I]
Procedure, shortened: as §1

ibrutinib = compound: C=CC(=O)N1CCC[C@@H](n2nc(-c3ccc(Oc4ccccc4)cc3)c3c(N)ncnc32)C1 [ibrutinib]
Procedure, shortened: as §1

[10] = compound: CC(=O)c1cnc2ccc(-c3cc(Cl)c(O)c(Cl)c3)nc2c1N[C@H]1CC[C@H](CN(C)C)CC1
Procedure, shortened: as §1

ralimetinib = compound: CC(C)(C)Cn1c(N)nc2ccc(-c3[nH]c(C(C)(C)C)nc3-c3ccc(F)cc3)nc21 [ralimetinib]
Procedure, shortened: as §1

[11] = compound: CC(C)(O)CC(=O)NCCn1ccc2ncnc(Nc3ccc(Oc4cccc(C(F)(F)F)c4)c(Cl)c3)c21
Procedure, shortened: as §1

[12] = compound: CC(C)C1=C2N=C(C=C(N2N=C1)NCC3=CC=CC=C3)NCCCCCCN
Procedure, shortened: as §1

[13] = compound: CC(C)C[C@@H](C=O)NC(=O)[C@H](CC(C)C)NC(=O)[C@H](CC(C)C)NC(=O)OCc1ccccc1
Procedure, shortened: as §1

pinometostat = compound: CC(C)N(C[C@H]1O[C@@H](n2cnc3c(N)ncnc32)[C@H](O)[C@@H]1O)[C@H]1C[C@@H](CCc2nc3cc(C(C)(C)C)ccc3[nH]2)C1 [pinometostat]
Procedure, shortened: as §1

[14] = compound: CC1=C(C(CC(=O)N1)C2=CC=C(C=C2)C(F)(F)F)C(=O)NC3=C(C=C4C(=C3)C=NN4)F
Procedure, shortened: as §1

[15] = compound: CC1=C(C2=C(C=C1)C(=O)C3=CC=CC=C3N2CCCN)C
Procedure, shortened: as §1

Chain of UniProt Q9UPN7 (Q9UPN7 whole entry, looked up): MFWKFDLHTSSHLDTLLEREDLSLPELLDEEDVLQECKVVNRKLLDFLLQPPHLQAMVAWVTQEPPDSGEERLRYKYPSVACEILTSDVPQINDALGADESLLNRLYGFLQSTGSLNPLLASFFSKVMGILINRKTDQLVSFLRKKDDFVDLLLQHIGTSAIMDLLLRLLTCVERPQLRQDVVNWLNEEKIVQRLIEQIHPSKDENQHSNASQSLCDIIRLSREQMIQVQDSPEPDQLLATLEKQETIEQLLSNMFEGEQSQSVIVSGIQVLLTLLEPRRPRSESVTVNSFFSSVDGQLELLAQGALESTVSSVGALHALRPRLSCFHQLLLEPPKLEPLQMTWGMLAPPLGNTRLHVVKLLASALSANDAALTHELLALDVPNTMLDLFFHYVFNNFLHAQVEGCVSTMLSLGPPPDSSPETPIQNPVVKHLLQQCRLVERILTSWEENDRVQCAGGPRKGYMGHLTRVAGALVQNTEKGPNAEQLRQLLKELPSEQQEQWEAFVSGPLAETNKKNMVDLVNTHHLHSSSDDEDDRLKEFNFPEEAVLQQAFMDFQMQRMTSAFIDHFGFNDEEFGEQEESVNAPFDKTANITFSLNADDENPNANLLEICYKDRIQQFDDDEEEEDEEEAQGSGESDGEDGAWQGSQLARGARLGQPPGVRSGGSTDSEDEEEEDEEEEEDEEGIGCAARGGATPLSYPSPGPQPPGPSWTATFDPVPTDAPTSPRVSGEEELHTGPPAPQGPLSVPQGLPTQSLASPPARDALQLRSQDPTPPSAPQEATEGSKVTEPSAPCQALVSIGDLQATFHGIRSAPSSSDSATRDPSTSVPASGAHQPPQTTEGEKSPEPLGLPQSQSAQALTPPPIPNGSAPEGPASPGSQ
Chain of UniProt O15067 (O15067 whole entry, looked up): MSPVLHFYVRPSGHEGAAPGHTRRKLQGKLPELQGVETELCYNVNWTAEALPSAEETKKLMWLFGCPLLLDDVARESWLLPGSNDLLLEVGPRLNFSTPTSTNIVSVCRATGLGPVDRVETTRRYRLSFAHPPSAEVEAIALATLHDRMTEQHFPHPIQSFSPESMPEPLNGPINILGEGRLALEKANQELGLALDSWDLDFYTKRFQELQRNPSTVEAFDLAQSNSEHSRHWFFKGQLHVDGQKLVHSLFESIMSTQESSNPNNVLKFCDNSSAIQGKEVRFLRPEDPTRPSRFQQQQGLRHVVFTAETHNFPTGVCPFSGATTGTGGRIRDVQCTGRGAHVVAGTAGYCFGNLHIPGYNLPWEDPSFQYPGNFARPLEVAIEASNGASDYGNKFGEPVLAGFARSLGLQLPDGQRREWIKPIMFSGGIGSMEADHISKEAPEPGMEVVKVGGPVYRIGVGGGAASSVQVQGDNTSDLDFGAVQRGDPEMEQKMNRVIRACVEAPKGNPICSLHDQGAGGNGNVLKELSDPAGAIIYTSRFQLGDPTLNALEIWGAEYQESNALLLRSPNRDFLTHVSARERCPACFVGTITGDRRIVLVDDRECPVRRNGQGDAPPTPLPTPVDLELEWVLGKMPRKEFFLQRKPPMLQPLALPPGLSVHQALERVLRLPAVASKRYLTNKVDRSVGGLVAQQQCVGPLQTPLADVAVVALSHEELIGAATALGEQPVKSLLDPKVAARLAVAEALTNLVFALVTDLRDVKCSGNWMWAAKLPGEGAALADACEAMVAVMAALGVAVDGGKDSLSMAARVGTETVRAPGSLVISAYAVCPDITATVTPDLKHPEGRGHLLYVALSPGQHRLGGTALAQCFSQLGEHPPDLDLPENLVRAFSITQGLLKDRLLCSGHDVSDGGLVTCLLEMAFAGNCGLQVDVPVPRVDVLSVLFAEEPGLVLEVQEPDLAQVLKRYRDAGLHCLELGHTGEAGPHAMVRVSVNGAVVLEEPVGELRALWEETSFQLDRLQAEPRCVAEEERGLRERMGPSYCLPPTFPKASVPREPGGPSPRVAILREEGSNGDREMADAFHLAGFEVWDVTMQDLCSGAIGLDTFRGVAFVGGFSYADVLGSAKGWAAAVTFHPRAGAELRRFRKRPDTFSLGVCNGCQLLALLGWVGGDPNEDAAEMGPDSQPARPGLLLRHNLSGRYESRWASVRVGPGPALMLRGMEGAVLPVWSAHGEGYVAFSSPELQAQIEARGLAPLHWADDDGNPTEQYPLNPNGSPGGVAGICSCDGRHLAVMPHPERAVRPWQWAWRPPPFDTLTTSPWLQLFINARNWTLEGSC
Chain of UniProt Q9Y2I7 (Q9Y2I7 whole entry, looked up): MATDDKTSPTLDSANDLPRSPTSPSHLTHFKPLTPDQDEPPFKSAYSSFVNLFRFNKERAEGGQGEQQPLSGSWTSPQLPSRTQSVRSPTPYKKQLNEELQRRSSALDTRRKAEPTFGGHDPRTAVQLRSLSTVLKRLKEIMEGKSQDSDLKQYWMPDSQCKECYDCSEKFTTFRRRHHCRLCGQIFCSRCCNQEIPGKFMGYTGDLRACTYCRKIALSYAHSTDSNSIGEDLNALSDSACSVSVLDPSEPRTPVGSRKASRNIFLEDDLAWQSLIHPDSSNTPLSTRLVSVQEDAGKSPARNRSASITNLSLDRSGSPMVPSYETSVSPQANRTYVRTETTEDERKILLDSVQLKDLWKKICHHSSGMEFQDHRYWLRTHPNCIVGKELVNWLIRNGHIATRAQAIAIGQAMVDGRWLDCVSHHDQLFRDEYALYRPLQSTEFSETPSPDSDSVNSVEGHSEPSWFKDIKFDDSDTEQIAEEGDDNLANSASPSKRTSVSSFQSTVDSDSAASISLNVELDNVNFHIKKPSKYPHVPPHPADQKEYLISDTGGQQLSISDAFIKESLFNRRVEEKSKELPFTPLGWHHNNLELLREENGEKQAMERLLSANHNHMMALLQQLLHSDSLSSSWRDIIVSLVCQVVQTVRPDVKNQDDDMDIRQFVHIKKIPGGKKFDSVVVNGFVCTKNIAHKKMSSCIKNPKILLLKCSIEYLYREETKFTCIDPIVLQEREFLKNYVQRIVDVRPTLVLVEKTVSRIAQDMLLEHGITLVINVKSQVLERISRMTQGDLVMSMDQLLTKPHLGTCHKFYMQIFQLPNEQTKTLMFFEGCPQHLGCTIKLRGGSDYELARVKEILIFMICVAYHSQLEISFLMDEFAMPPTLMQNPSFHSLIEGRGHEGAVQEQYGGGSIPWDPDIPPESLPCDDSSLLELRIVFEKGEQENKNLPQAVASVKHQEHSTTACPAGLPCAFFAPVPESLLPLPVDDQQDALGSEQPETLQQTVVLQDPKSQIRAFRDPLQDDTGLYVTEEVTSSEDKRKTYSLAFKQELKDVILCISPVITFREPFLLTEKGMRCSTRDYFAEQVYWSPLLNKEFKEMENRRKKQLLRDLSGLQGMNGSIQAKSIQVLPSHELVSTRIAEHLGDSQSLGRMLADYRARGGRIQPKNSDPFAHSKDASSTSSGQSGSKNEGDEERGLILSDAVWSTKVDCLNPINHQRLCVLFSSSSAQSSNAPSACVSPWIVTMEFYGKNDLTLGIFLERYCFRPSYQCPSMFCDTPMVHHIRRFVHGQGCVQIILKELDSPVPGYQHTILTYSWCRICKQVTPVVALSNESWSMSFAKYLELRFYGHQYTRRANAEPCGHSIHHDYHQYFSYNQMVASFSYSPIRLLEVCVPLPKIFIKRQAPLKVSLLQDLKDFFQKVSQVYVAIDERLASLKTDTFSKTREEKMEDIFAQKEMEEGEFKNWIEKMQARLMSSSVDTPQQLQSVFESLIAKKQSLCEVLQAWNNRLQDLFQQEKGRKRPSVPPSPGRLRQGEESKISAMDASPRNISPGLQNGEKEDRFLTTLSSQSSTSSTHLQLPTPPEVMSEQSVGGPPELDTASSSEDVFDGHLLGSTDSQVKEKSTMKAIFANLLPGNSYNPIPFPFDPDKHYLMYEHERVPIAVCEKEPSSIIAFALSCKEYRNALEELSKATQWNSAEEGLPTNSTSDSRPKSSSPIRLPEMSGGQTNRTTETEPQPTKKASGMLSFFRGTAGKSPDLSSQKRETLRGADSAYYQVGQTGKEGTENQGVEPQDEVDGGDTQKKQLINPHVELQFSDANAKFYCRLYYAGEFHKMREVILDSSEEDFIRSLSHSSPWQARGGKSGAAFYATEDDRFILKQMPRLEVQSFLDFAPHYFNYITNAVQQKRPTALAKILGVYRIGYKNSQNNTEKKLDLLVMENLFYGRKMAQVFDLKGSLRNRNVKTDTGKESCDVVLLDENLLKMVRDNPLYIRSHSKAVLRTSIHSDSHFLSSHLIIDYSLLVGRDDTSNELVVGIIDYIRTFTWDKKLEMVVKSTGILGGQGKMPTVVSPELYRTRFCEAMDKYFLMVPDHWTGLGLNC
Chain of UniProt Q04759 (Q04759 whole entry, looked up): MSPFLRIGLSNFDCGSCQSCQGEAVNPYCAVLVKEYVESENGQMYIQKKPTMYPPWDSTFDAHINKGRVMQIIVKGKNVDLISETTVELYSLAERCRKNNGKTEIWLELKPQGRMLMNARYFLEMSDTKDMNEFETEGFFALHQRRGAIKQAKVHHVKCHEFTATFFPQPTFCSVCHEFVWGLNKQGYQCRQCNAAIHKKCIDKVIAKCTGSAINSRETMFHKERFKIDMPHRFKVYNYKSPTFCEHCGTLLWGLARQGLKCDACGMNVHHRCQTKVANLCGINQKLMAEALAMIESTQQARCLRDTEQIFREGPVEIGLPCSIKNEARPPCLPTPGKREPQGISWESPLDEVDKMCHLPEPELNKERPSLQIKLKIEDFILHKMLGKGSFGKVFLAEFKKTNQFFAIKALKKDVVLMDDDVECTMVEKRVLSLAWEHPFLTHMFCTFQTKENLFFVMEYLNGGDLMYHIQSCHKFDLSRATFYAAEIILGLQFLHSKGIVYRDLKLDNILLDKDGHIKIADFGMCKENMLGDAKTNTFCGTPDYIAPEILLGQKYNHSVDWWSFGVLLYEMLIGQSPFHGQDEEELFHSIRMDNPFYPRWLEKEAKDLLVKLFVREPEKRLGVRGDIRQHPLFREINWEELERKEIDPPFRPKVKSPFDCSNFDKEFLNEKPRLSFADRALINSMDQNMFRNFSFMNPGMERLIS

Target	log2 fold change (erlotinib)	log2 fold change [1]	log2 fold change [2]	log2 fold change [3]	log2 fold change [4]	log2 fold change [5]	log2 fold change [6]	log2 fold change [7]	log2 fold change [8]	log2 fold change [9]	log2 fold change (IRAK-1-4 Inhibitor I)	log2 fold change (ibrutinib)	log2 fold change [10]	log2 fold change (ralimetinib)	log2 fold change [11]	log2 fold change [12]	log2 fold change [13]	log2 fold change (pinometostat)	log2 fold change [14]	log2 fold change [15]
PDE12 (UniProt Q6L8Q7)	-0.023	0.018	0.052	0.027	0.001	-0.008	-0.015	0.054	-0.04	0.026	0.118	0.015	0.085	-0.036	-0.006	-0.032	0.03	-0.031	0.01	0.033
PSMC3 (UniProt P17980)	-0.039	-0.107	-0.037	0.008	-0.059	-0.025	-0.002	-0.001	0.026	-0.004	-0.041	-0.021	0.023	0.016	0.007	0.048	-0.213	0.025	0.053	0.023
PIP4K2A (UniProt P48426)	0.172	0.028	0.075	-0.058	-0.065	0.287	0.108	0.076	0.162	-0.013	0.115	-0.03	0.749 (active)	-0.068	-0.108	0.074	0.018	-0.067	-0.118	-0.02
PPP6R1 (UniProt Q9UPN7)	-0.022	-0.017	0.013	-0.004	0.025	0.012	-0.022	-0.039	-0.014	0.033	0	0.009	0.039	-0.01	-0.031	-0.077	0.038	-0.047	0.003	-0.041
PDIK1L (UniProt Q8N165)	-0.075	0.083	-0.031	-0.052	0.034	0.115	-0.034	0.197	0.023	-0.007	-0.006	-0.205	-0.693 (active)	-0.173	0.032	-0.139	0.091	-0.012	0.052	-0.197
POLR2G (UniProt P62487)	-0.041	-0.011	-0.001	0.025	-0.078	0.044	0.063	0.014	-0.033	0.071	0.001	0.078	0.329 (active)	-0.052	-0.011	0.371 (active)	0.012	-0.044	-0.053	0.268
POLD3 (UniProt Q15054)	0.083	0.131	0.048	-0.031	0.048	0.038	0.027	-0.07	-0.016	-0.099	-0.013	-0.01	-0.043	-0.001	-0.114	-0.357 (active)	-0.117	-0.016	-0.091	0.013
PSMD9 (UniProt O00233)	0.015	0.015	0.022	-0.012	-0.068	0.041	0.006	0.008	0.009	0.03	0.033	-0.005	-0.003	-0.029	0.003	0.069	-0.015	-0.039	0.017	-0.004
PPT2 isoform 3 (UniProt Q9UMR5)	0	0.056	0.033	-0.001	-0.026	-0.02	0.038	0.039	-0.012	0.031	0.078	0.036	-0.04	0.052	0.006	-0.17	-0.014	-0.041	-0.012	0.037
POLR1A (UniProt O95602)	-0.055	-0.236	0.031	0.058	0.04	0.005	0.079	-0.096	0	0.125	0.06	0.06	0.022	0.153	-0.022	-0.091	0.005	0.07	0.052	-0.14
PARL (UniProt Q9H300)	-0.019	0.015	0.011	-0.011	0.016	0.044	0.026	-0.012	0.015	0.017	0.019	0.007	0.003	-0.022	-0.003	-0.233 (active)	0.005	-0.006	0.059	0.017
PRKCA (UniProt P17252)	0.117	0.041	0.04	-0.009	0.127	0.016	-0.019	-0.006	0.008	-0.074	0.012	-0.02	-0.595 (active)	-0.039	-0.02	-0.035	0.104	-0.015	0.011	0.064
PEF1 (UniProt Q9UBV8)	-0.053	0.108	0.079	-0.029	0.134	-0.064	0.109	0.035	-0.008	-0.069	0.003	-0.002	-0.03	-0.057	-0.092	-0.094	-0.085	-0.041	-0.014	0.085
PFAS (UniProt O15067)	-0.011	0.141	0.066	0.205	0.034	-0.22	0.087	0.068	-0.01	-0.146	-0.055	0.065	-0.217	-0.003	0.02	0.131	-0.055	-0.02	0.039	0.17
PIKFYVE (UniProt Q9Y2I7)	-0.174	0.111	0.082	0.082	-0.007	0.075	0.04	-0.014	0.037	-0.108	-0.032	-0.097	-0.07	-0.002	-0.145	-0.256	0.063	0.006	0.034	0.012
PRKCQ (UniProt Q04759)	0.036	0.047	0.024	0.03	0.093	0.012	0.012	-0.008	-0.007	-0.061	0.004	-0.026	-2.02 (active)	-0.02	-0.037	-0.103	-0.011	0.028	0.024	0.018
